PubChem BioAssay AID1578 (Sanford-Burnham Center for Chemical Genomics, 2009)
The whole screen tested about 290,000 compounds, of which about 3,000 (1%) were called active. Rule as the data show it: active = inhibition mostly above about 36% (no sharp cut-off); inactive = mostly below about 34%. Many of the other results were omitted from the sample, so actives are more common in it than they were.

test: inhibition of NOD1-driven NF-kB reporter – cell-based, luminescence, uHTS, primary screen (AID 1578); conditions: NOD1-driven NF-kB luciferase reporter cells, at 4 µM, active compounds read high;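 also: HEK-293T reporter cells stimulated with the NOD1 agonist gamma-tri-DAP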

SMILES | inhibition
COc1ccccc1N1CCN(c2ccc([N+](=O)[O-])cc2Cl)CC1 | 7.1% (inactive)
COc1cccc2c1C(CO)N1C(C#N)C3CC(C(=O)O)C(C1C2)N3C (centres undefined) | 102% (active)
CN(C)c1ccc(/C=N/Nc2nncc3ccccc23)cc1 | 15% (inactive)
O=C(CSc1ncccn1)Nc1ncc(C(F)(F)F)cc1Cl | -20.5% (inactive)
Cc1nc2ccccn2c1C(=O)/C=C/c1cccc([N+](=O)[O-])c1 | 101% (active)
Cc1ccc(C2C3C(=O)N(c4ccc(C)cc4)C(=O)C3N3CCCN23)cc1 (centres undefined) | -7.6% (inactive)
COc1ccc(C(=O)NNC(=O)CN2CCC(n3nnc4cc(C)ccc43)CC2)cc1 | -14.9% (inactive)
CCNc1oc(/C=C/c2ccc(OCC)cc2)nc1C#N | 64.9% (active)
Cc1ccc(NC(=O)C2C3C=CC4(O3)C2C(=O)N(CCCN2CCOCC2)C4C(=O)NC2CCCCC2)cc1Cl (centres undefined) | -35.1% (inactive)
CCn1c(-c2ccccc2)c(C(=O)O)c2ccccc21 | -1.6% (inactive)
C[C@]12CC(O)C3C(CCC4=CC(=O)CC[C@@]43C)C1CCC2c1csc(-c2ccccc2)n1 (some centres undefined) | 15.3% (inactive)
COc1ccc(O)c(/C=N/NC(=S)Nc2cccc(S(=O)(=O)N(C)C)c2)c1 | -37% (inactive)
Cc1cccc(N2CCN(Cc3nc(-c4ccc(F)cc4F)oc3C)CC2)n1 | -6.3% (inactive)
C=CCSc1nc(C)c(CC=C)c(=O)[nH]1 | -34.6% (inactive)
COc1ccc(-c2cc3nc(C)cc(-c4ccc(OC)cc4)n3n2)cc1 | 66.8% (active)
Cc1[nH]n(-c2ccccc2)c(=O)c1C=Nc1cccc2cccnc12 | 45.4% (inactive)
O=C(c1cc(COc2ccc3ncccc3c2)on1)N1CCCC1 | 19.1% (inactive)
Cc1ccc(C(=O)N(CC(=O)NC2CCCCC2)c2ccccc2F)s1 | -27% (inactive)
Cc1cc(=O)n2[nH]c(C)c(-c3ccccc3)c2n1 | -4.2% (inactive)
O=C(COC(=O)c1cc([N+](=O)[O-])ccc1Cl)NC1CCCC1 | 1.2% (inactive)
Cc1ccsc1C(=O)OCc1csc(-c2ccccc2)n1 | -65.5% (inactive)
Nc1nc(Nc2ccc(Cl)cc2)nc(NCCO)c1[N+](=O)[O-] | 3% (inactive)

SMILES | inhibition
Cc1cccc(C)c1NS(=O)(=O)c1ccc2c(c1)C(=O)c1ccccc1C2=O | -19.6% (inactive)
O=Nc1c(O)n(Cc2cccc(C(F)(F)F)c2)c2ccccc12 | 82.8% (active)
Cc1ccc(NC(=O)Cc2ccccc2)c(C)c1 | -29.9% (inactive)
O=C(NN=C1CCCC1)c1cc(Br)ccc1O | -58.6% (inactive)
O=C(NC12CC3CC(CC(C3)C1)C2)N1CCN(c2ccccc2)CC1 | -18% (inactive)
Cc1cc(NC(=O)CSc2cn(CCNC(=O)c3ccccc3)c3ccccc23)no1 | 11.3% (inactive)
CCc1ccc(N2CC(C(=O)Nc3nc4ccc(S(C)(=O)=O)cc4s3)CC2=O)cc1 (centres undefined) | 0.5% (inactive)
Cc1csc2c(NC3CCN(Cc4ccccc4)CC3)ncnc12 | 5% (inactive)
C=CCc1cc(Cl)ccc1OCCNCCOC | 43.2% (active)
O=S(=O)(c1ccc(F)cc1)N1CCn2c(nc3ccccc32)C1 | -11.7% (inactive)
CCCCOC(=O)c1cccnc1 | 9.9% (inactive)
NC1=NC(=O)C(CC(=O)Nc2ccc3c(c2)OCO3)S1 (centres undefined) | -24.1% (inactive)
CCCc1cc(C(=O)Nc2cc(C)nn2-c2ccccc2)no1 | 9.1% (inactive)
COc1cc(CNc2ccc(C(=O)O)cc2)cc(Br)c1OCC(=O)NC(C)(C)C | -27.4% (inactive)
CN(C)Cc1c(O)ccc2c(-c3ccccc3)cc(=O)oc12 | -22% (inactive)
CCCc1cc(=O)[nH]c(/N=C(\N)Nc2ccccc2)n1 | -6.1% (inactive)
Nc1nnc(SCc2c(F)cccc2Cl)s1 | -8.2% (inactive)
Cn1c(N/N=C/c2cccs2)nc2c1c(=O)n(Cc1ccccc1)c(=O)n2C | -22.5% (inactive)
COc1cc(NC(=O)CNc2cccc(S(=O)(=O)N3CCCC3)c2)cc(OC)c1 | -2.7% (inactive)
OC(CC#CCN1CCCCC1)(c1ccccc1)c1ccccc1 | -4.1% (inactive)
CC(C)NC(=O)NC(=O)COC(=O)c1cc[n+]([O-])cc1 | -6.6% (inactive)
O=C(COc1ccccc1)Nc1ccccc1NS(=O)(=O)c1cccs1 | 15.4% (inactive)

SMILES | inhibition
CC(C(=O)NC1CCCC1)N(C(=O)Cn1nnc(-c2ccc(F)cc2)n1)c1ccccc1F (centres undefined) | 82.7% (active)
Oc1c(Br)cc(Br)cc1/C=N/NC(=S)N[C@H]1CC2C=CC1C2 (some centres undefined) | 47.8% (active)
COc1ccc(N/N=C(\C#N)C(N)=O)cc1 | -41.5% (inactive)
CCc1ccc(-n2nnnc2SCC(=O)Nc2ccc(NC(C)=O)cc2)cc1 | -3.5% (inactive)
Cc1cc(Oc2ccccc2)nc(-c2ccccc2O)n1 | -12.6% (inactive)
O=C(NCc1nnc(SCC(=O)N2CCCC2)o1)c1ccccc1 | -0.1% (inactive)
O=C(NCCc1ccc(Cl)cc1)c1ccc2nccnc2c1 | -33.2% (inactive)
CCc1ccc(NC(=O)CN(c2ccccc2)S(=O)(=O)N(C)C)cc1 | -17.6% (inactive)
Cn1c(Cl)cnc1C1CC(=O)c2cc(Cl)ccc2O1 (centres undefined) | 76.3% (active)
COc1ccc(CN2C(=O)C(C)N(C(=O)c3c(F)cccc3F)c3ccccc32)cc1 (centres undefined) | 6.5% (inactive)
OCCC1CN(Cc2cccc(-c3ccco3)c2)CCN1Cc1ccsc1 (centres undefined) | -17.2% (inactive)
Clc1ccc(OCc2nn[nH]n2)cc1 | 4.7% (inactive)
O=C(O)/C=C/C(=O)Nc1ccc(S(=O)(=O)Nc2nccs2)cc1 | -6.1% (inactive)
CCOc1ccc2cc(/C=C/C(=O)c3ccco3)c(Cl)nc2c1 | 1.7% (inactive)
COC(=O)NC(NS(=O)(=O)c1ccccc1)(C(=O)OC)C(F)(F)F (centres undefined) | -0.4% (inactive)
O=C(Nc1ccc(C(=O)N2CCOCC2)cc1)Nc1cccc(C(F)(F)F)c1 | 60% (active)
COc1ccc2c(CC(=O)Nc3ccccc3N3CCOCC3)coc2c1 | 16.3% (inactive)
O=C(N/N=C/c1ccccn1)c1cccc([N+](=O)[O-])c1 | 20% (inactive)
O=C(Nc1scc(-c2cccs2)c1C(=O)O)c1cccs1 | -40.1% (inactive)
O=C(Nc1ccc2c(c1)nc1n2CCN(Cc2ccccc2)C1)c1cccs1 | 89.9% (active)
